For 14 molecules, outcome results are on record in PubChem BioAssay (Tox21).

SMILES strings stand for the structures. Results filed as inconclusive are left out. Active and inactive are the calls of the source. Calls follow the shape of the full dose curve.

This assay is described as follows: qHTS assay to identify small molecule agonists of the AP-1 signaling pathway - cell viability counter screen (AID 1159525). Also: nearly all actives have a fitted effect of over 55% in size. The settings on record: ME-180 (cervical carcinoma) AP-1-bla cells viability, ATP luminescence, 5 h; series mostly up to 76.8 µM. Put shortly: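 AP-1-bla ME-180 cells in Opti-MEM with 0.5% dialyzed FBS, compound exposure 5 h at 37 C in 15-point titration. Viability read in the same wells as ATP content by CellTiter-Glo luminescence, normalised to tetra-n-octylammonium bromide and DMSO controls.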
In general terms: In qHTS, concentration-response curves come from the screen itself.
In the case of `C=CCSCC1Nc2cc(Cl)c(S(N)(=O)=O)cc2S(=O)(=O)N1` (centres undefined), the result was inactive.

For `C[C@H]1O[C@@H](n2cc(F)c(=O)[nH]c2=O)[C@H](O)[C@@H]1O`, the outcome was inactive.

In the case of `Cc1c(F)cc2c(=O)c(C(=O)O)cn3c2c1CCC3C` (centres undefined), the molecule was called inactive.

On to `CCCOCC(C)OCC(C)O` (centres undefined), for which the molecule was classed as inactive.

As for `C#CC(O)CCCCC` (centres undefined), the call was inactive.

Turning to `CC(C)N1C(=O)c2ccccc2C1=O`, the call was inactive.

Regarding `O=S(=O)(O)c1ccccc1O`, the result was inactive.

For the molecule `NS(=O)(=O)c1cc2c(cc1Cl)NC(CSCc1ccccc1)=NS2(=O)=O`, the molecule was classed as inactive.

As for `CC(=O)c1ccc(C)cc1`, the outcome was inactive.

Regarding `CC(CCO)CCCC(C)(C)O` (centres undefined), the outcome was inactive.

Turning to `CC1(C)OC(=O)Nc2ccc(Br)cc21`, the outcome was inactive.

With `CCCCCCCCN(C)CCCCCCCC`, the result was inactive.

For `CC(C)COC(=O)c1ccccc1O`, the result was inactive.

As to `CCCCC=O`, the molecule was called inactive.
